Source: ChEMBL document CHEMBL4296182, “CO-ADD screening of NIH NCI Diversity Set V”
For part of these data: Potency and affinity values are given separately.

Tests used:
Staphylococcus aureus = assay: Antibacterial activity against Staphylococcus aureus MRSA ATCC 43300 (CO-ADD:GP_020); MIC in CAMBH media using NBS plates, by Resazurin F(560/590); type: functional; conditions: Concentration 20 uM, ASSAY_TEST Inhibition of Bacterial Growth, detection method Resazurin, Fluorescence (ex560/em590), MEDIA CAMHB, plate type 384well, CORNING #3640, time 18 hr
Acinetobacter baumannii = assay: Antibacterial activity against Acinetobacter baumannii ATCC 19606 (CO-ADD:GN_034); MIC in CAMBH media using NBS plates, by Resazurin F(560/590); type: functional; conditions: Concentration 20 uM, ASSAY_TEST Inhibition of Bacterial Growth, detection method Resazurin, Fluorescence (ex560/em590), MEDIA CAMHB, plate type 384well, CORNING #3640, time 18 hr
Escherichia coli = assay: Antibacterial activity against Escherichia coli ATCC 25922 (CO-ADD:GN_001); MIC in CAMBH media using NBS plates, by Resazurin F(560/590); type: functional; conditions: Concentration 20 uM, ASSAY_TEST Inhibition of Bacterial Growth, detection method Resazurin, Fluorescence (ex560/em590), MEDIA CAMHB, plate type 384well, CORNING #3640, time 18 hr
Klebsiella pneumoniae = conditions: Concentration 20 uM; ASSAY_TEST Inhibition of Bacterial Growth; detection method Absorption (OD600); MEDIA CAMHB; plate type 384well; NBS; CORNING #3640; time 18 hr
Candida albicans = conditions: 20 µM
Cryptococcus neoformans = conditions: Concentration 20 uM; ASSAY_TEST Inhibition of Fungal Growth; detection method Resazurin; Absorption (OD600-OD570); plate type 384well; NBS; CORNING #3640

CCNc1nc(NC(C)C)nc(-c2ccncc2)n1
Inhibition (Staphylococcus aureus): 6.99%
Inhibition (Acinetobacter baumannii): -1.34%
Inhibition (Escherichia coli): 9.95%
Inhibition (Klebsiella pneumoniae): 10%
Inhibition (Candida albicans): 1.8%
Inhibition (Cryptococcus neoformans): -10.92%

Cn1c(=O)c2nc(SCc3ccccn3)[nH]c2n(C)c1=S
Inhibition (Staphylococcus aureus): 8.4%
Inhibition (Acinetobacter baumannii): 9.84%
Inhibition (Escherichia coli): -0.48%
Inhibition (Klebsiella pneumoniae): 14.94%
Inhibition (Candida albicans): 0.94%
Inhibition (Cryptococcus neoformans): -2.39%

c1ccc2sc(SCSc3nc4ccccc4s3)nc2c1
Inhibition (Staphylococcus aureus): -0.38%
Inhibition (Acinetobacter baumannii): -17.15%
Inhibition (Escherichia coli): 3.51%
Inhibition (Klebsiella pneumoniae): 4.08%
Inhibition (Candida albicans): 12.5%
Inhibition (Cryptococcus neoformans): -13.87%

O=C(CN1CCOCC1)N1CCOCC1
Inhibition (Staphylococcus aureus): 15.46%
Inhibition (Acinetobacter baumannii): -15.04%
Inhibition (Escherichia coli): 7.84%
Inhibition (Klebsiella pneumoniae): 3.48%
Inhibition (Candida albicans): -1.35%
Inhibition (Cryptococcus neoformans): -8.59%

COc1cc(-c2ccc(NC(=O)NC3CC3)c(OC)c2)ccc1NC(=O)NC1CC1
Inhibition (Staphylococcus aureus): 15.12%
Inhibition (Acinetobacter baumannii): -9.96%
Inhibition (Escherichia coli): 13.19%
Inhibition (Klebsiella pneumoniae): 5.08%
Inhibition (Candida albicans): 3.52%
Inhibition (Cryptococcus neoformans): -5.24%

O=C(NC(=S)Nc1cccc2c(O)cccc12)c1cccc(Br)c1
Inhibition (Staphylococcus aureus): 25.64%
Inhibition (Acinetobacter baumannii): -2.51%
Inhibition (Escherichia coli): 14.87%
Inhibition (Klebsiella pneumoniae): 10.97%
Inhibition (Candida albicans): 12.3%
Inhibition (Cryptococcus neoformans): -5.01%

Nc1ccc(Oc2ccc(N)c([N+](=O)[O-])c2)cc1[N+](=O)[O-]
Inhibition (Staphylococcus aureus): 19.29%
Inhibition (Acinetobacter baumannii): -5.09%
Inhibition (Escherichia coli): 4.4%
Inhibition (Klebsiella pneumoniae): 9.85%
Inhibition (Candida albicans): 10.1%
Inhibition (Cryptococcus neoformans): -3.81%

CC(=O)Oc1ccc2cc(-c3ccccc3)c(=O)oc2c1
Inhibition (Staphylococcus aureus): 19.48%
Inhibition (Acinetobacter baumannii): 8.94%
Inhibition (Escherichia coli): -2.31%
Inhibition (Klebsiella pneumoniae): 17.84%
Inhibition (Candida albicans): 4.89%
Inhibition (Cryptococcus neoformans): -3.36%

COc1ccc([N+](=O)[O-])cc1NS(=O)(=O)c1ccc(C)cc1
Inhibition (Staphylococcus aureus): 7.11%
Inhibition (Acinetobacter baumannii): 4.99%
Inhibition (Escherichia coli): 7.35%
Inhibition (Klebsiella pneumoniae): 9.82%
Inhibition (Candida albicans): 5.66%
Inhibition (Cryptococcus neoformans): -6.48%

Cc1ccc(/C=C2\CCOC2=O)cc1
Inhibition (Staphylococcus aureus): 9.11%
Inhibition (Acinetobacter baumannii): -13.71%
Inhibition (Escherichia coli): 3.05%
Inhibition (Klebsiella pneumoniae): 29.06%
Inhibition (Candida albicans): 11.6%
Inhibition (Cryptococcus neoformans): 1.19%

CCCCN1C(=O)CC(C(=O)OCC)=C1C
Inhibition (Staphylococcus aureus): -5.09%
Inhibition (Acinetobacter baumannii): -15.76%
Inhibition (Escherichia coli): -0.5%
Inhibition (Klebsiella pneumoniae): -4.24%
Inhibition (Candida albicans): 1.93%
Inhibition (Cryptococcus neoformans): -4.18%

Cc1cc(NC(=O)OC(C)C)ccc1-c1ccc(NC(=O)OC(C)C)cc1C
Inhibition (Staphylococcus aureus): 6.05%
Inhibition (Acinetobacter baumannii): 1.04%
Inhibition (Escherichia coli): -21.51%
Inhibition (Klebsiella pneumoniae): 2.57%
Inhibition (Candida albicans): 2.22%
Inhibition (Cryptococcus neoformans): 33.06%

O=[N+]([O-])c1ccc(Cn2cnc3c(O)ncnc32)cc1
Inhibition (Staphylococcus aureus): 10.19%
Inhibition (Acinetobacter baumannii): 8.82%
Inhibition (Escherichia coli): 7.89%
Inhibition (Klebsiella pneumoniae): 11.73%
Inhibition (Candida albicans): 2.42%
Inhibition (Cryptococcus neoformans): -11.97%

Oc1c(Cl)cc(Cl)cc1C1Nc2ccccc2-n2cccc21 (stereo unspecified)
Inhibition (Staphylococcus aureus): 8.71%
Inhibition (Acinetobacter baumannii): 9.53%
Inhibition (Escherichia coli): -0.55%
Inhibition (Klebsiella pneumoniae): 11.09%
Inhibition (Candida albicans): 1.7%
Inhibition (Cryptococcus neoformans): -0.72%

CC(C)n1cnc2c(S)ncnc21
Inhibition (Staphylococcus aureus): 14.01%
Inhibition (Acinetobacter baumannii): -16.92%
Inhibition (Escherichia coli): 12.98%
Inhibition (Klebsiella pneumoniae): 11.21%
Inhibition (Candida albicans): 2.47%
Inhibition (Cryptococcus neoformans): -6.64%

C=CCOC(=O)/C=C\C(=O)NC(N)=O
Inhibition (Staphylococcus aureus): 5.08%
Inhibition (Acinetobacter baumannii): -11.84%
Inhibition (Escherichia coli): 0.88%
Inhibition (Klebsiella pneumoniae): 29.86%
Inhibition (Candida albicans): 7.76%
Inhibition (Cryptococcus neoformans): 0.75%

Cc1cc(C)n2c(C)nnc2c1
Inhibition (Staphylococcus aureus): -1.68%
Inhibition (Acinetobacter baumannii): -10.08%
Inhibition (Escherichia coli): 5.69%
Inhibition (Klebsiella pneumoniae): 10.38%
Inhibition (Candida albicans): -0.15%
Inhibition (Cryptococcus neoformans): -3%

CC1(C)N=C(N)N=C(N)N1c1cccc(CN)c1.CCS(=O)(=O)O
Inhibition (Staphylococcus aureus): 8.6%
Inhibition (Acinetobacter baumannii): -6.92%
Inhibition (Escherichia coli): 11.68%
Inhibition (Klebsiella pneumoniae): 13.8%
Inhibition (Candida albicans): 2.57%
Inhibition (Cryptococcus neoformans): -7.41%

COc1ccc2[nH]c(-c3ccccc3)cc2c1
Inhibition (Staphylococcus aureus): 9.9%
Inhibition (Acinetobacter baumannii): 3.58%
Inhibition (Escherichia coli): 0.95%
Inhibition (Klebsiella pneumoniae): 16.65%
Inhibition (Candida albicans): 6.65%
Inhibition (Cryptococcus neoformans): -9.39%

O=C(O)C(Cc1c[nH]c2ccccc12)N1C(=O)c2ccccc2C1=O (stereo unspecified)
Inhibition (Staphylococcus aureus): 3.51%
Inhibition (Acinetobacter baumannii): 4.73%
Inhibition (Escherichia coli): -5.16%
Inhibition (Klebsiella pneumoniae): 9.04%
Inhibition (Candida albicans): 3.93%
Inhibition (Cryptococcus neoformans): 13.59%

CCOC(=O)c1c(N=C(S)NC)sc2c1CCCC2
Inhibition (Staphylococcus aureus): -2.15%
Inhibition (Acinetobacter baumannii): 0.51%
Inhibition (Escherichia coli): 7.45%
Inhibition (Klebsiella pneumoniae): 1.7%
Inhibition (Candida albicans): 6.72%
Inhibition (Cryptococcus neoformans): -11.99%
